FBPA Giardia inh: blocks Giardia fructose-bisphosphate aldolase activity; 290,000 compounds, 0.71% hits; purified Giardia FBPA; A8B2U2; Potency, µM (highest dose often 59.6 µM), usual class: inhibitors; note: nearly all actives have a fitted effect of over 55% in size
Target sequence (A8B2U2 whole entry, looked up): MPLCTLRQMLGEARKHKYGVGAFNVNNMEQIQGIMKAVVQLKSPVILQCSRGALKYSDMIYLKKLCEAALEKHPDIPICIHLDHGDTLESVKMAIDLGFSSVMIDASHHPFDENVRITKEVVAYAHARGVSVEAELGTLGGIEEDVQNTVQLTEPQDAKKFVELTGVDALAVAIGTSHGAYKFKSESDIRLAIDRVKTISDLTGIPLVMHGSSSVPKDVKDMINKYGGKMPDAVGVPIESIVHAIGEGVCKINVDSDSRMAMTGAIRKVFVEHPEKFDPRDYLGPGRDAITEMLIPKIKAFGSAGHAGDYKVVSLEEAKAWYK
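40 nM FBPA preincubated 10 min at RT with compound (up to 57.5 uM final), then substrate plus GAPDH/TPI/NAD/arsenate coupling and diaphorase/resazurin added. Fluorescence read after 20 min at RT, 525/598 nm.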
CHX counter: counter-screen for Shiga toxin inhibitors: cycloheximide protein synthesis inhibition | cell reporter, cycloheximide protein synthesis inhibition counterscreen | max response, % | 300,000 compounds, 12% hits; in the data active = max response mostly above about 13%, no sharp cut-off; inactive = mostly below about 14%; note: read at 38.3 µM for the half of the compounds with a filed dose
Shiga toxin inh: blocks Shiga toxin action in Vero cells; Vero cells, Shiga toxin protein synthesis inhibition reporter; inhibition, % at 38.7 µM; 290,000 compounds, 9.2% hits; in the data active = inhibition mostly above about 28%, no sharp cut-off; inactive = mostly below about 43%
Pf growth 48h: inhibits P. falciparum growth in the first generation, 48 h. P. falciparum luciferase growth in erythrocytes, 48 h. AID 504832. Potency, µM (top dose mostly 28.7 µM), hits mostly inhibitors. 310,000 compounds, 5.9% hits
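Erythrocytes infected with P. falciparum carrying an integrated firefly luciferase reporter (2% hematocrit, 0.1% parasitemia final) were exposed to compounds in RPMI 1640 with 0.5% Albumax at 37 C, 5% CO2. Growth inhibition was scored as reduced luminescence.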
Pf growth 96h: inhibits malaria parasite growth, 96 h | P. falciparum luciferase reporter growth, 96 h | Potency, µM (highest dose often 28.7 µM), hits mostly inhibitors | 320,000 compounds, 6.9% hits
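Compounds incubated with erythrocytes infected by luciferase-expressing P. falciparum (2% hematocrit, 0.05% parasitemia final) for 96 hours, 37 C in 5% CO2. Growth inhibition scored as decreased luciferase luminescence.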
NS1 inh: influenza NS1 inhibition | 270,000 compounds, 0.4% hits | AID 2326 | Potency, µM (titrated, usually from 46.1 µM); calls by dose curve; note: actives are rising curves; nearly all actives have a fitted effect of over 50% in size
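A cell-based growth assay was used: compounds that relieve NS1-induced slow growth of budding yeast raise OD600. Assay medium was yeast nitrogen base with ammonium sulphate and -URA supplement, pH 6.0, with 2% galactose.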
A number is an active result; - = inactive; ? = inconclusive; . = not tested or not shown; [ ] = another dose, or the depositor's remark. Compounds with a hit are over-represented: about 21% of the library has one in this group of screens. Unless noted, calls come from the whole dose curve; as a rule, active = well fitted curve in the direction sought with a large enough effect; inconclusive = small, poorly fitted or top-dose-only effect, or another doubt; inactive = no such curve, though single readings can be large; an effect the other way counts as inactive or inconclusive.

SMILES | FBPA Giardia inh | CHX counter | Shiga toxin inh | Pf growth 48h | Pf growth 96h | NS1 inh
CC(=O)Nc1ccc(-c2sc(Nc3ccccc3)n[n+]2C)cc1 | - | - | - | - | - | -
O=C(c1ccco1)N1CCC2(CC1)CCN(c1ccc(-c3ccccc3)cc1)CC2 | - | . | . | . | . | .
C(=N\n1cnc2ccccc21)/c1cccnc1 | - | 19 | - | . | - | -
O=C(N/N=C/c1cccc(OC2CSC2)c1)c1ccccc1O | - | 26.3 | - | ? | - | -
CCCCOc1ccc(-c2nnc(N)s2)cc1 | - | 21 | - | - | ? | -
O=C(Nc1ccccc1CC[N+](=O)[O-])N1CCN(c2ccccc2)CC1 | - | - | - | 10µM | 12µM | .
Cc1ccc(Cn2c(CO)cnc2SCC(=O)Nc2ccc(C)c(Cl)c2)cc1 | . | - | - | . | . | .
CC(C)C[C@@H](CSc1ccc(Br)cc1)N1CCN(C)CCC1=O | - | 40 | 57 | - | ? | ?
CCOCCCNC(=O)c1ccc(NC(=O)C2=CSCCO2)cc1 | . | - | - | - | - | -
O=C(CC1C(=O)NCCN1Cc1ccc(F)c(F)c1)NCCCn1ccnc1 (stereo unspecified) | - | - | - | - | - | -
C=CCN(C(=O)CCc1ccccc1OC)c1nc(-c2ccc(S(C)(=O)=O)cc2)cs1 | . | 39.0 | 62.8 | ? | - | -
C#CCSc1ncc(-c2ccccc2)cn1 | - | 44 | 77 | - | - | .
CCCN(CC1CCCO1)C(=O)CCc1nnc(CCc2ccc(OC)cc2)o1 (stereo unspecified) | . | 27 | - | - | - | -
Cc1cccc(C)c1NC(=O)CNC(=O)C(C)N1CCN(c2cccc(Cl)c2)CC1 (stereo unspecified) | . | . | . | ? | - | .
COc1ccc(C2=NS(=O)(=O)N(C)C(C(=O)Nc3ccc4c(c3)OCO4)=C2)cc1OC | - | 20 | - | - | - | -
COc1ccc(OC)c(NC(=O)Nc2ccc3c(c2)CCC3)c1 | - | 19 | 28 | - | - | -
NS(=O)(=O)c1ccc(CCNC(=O)CN2CCCCCC2)cc1 | - | - | - | - | - | -
COc1ccccc1N1CCN(C(=S)Nc2ccc(F)cc2)CC1 | - | 34 | 45 | - | ? | -
CCN(CC)S(=O)(=O)c1cccc(-c2nnc(SCC(=O)c3ccc(Cl)s3)n2C)c1 | - | - | - | 13µM | - | -
O=c1c2c(nc3c(-c4ccc(Cl)cc4)c[nH]n13)CCC2 | - | - | - | 10.4µM | - | .
NCCCn1c(C(=O)c2ccc(Cl)cc2)c2ccc(C(F)(F)F)cc2[n+]1[O-] | . | . | . | 9.3µM | ? | .
COC(=O)N[C@@H](CCc1ccccc1)[C@]1(C(C)=O)CCCC1=O | - | . | . | . | . | .
COc1cc(OC)cc(C(=O)N2CCN(Cc3ccc4c(c3)OCO4)CC2)c1 | ? | - | - | ? | - | -
COC(=O)c1ccc(COc2ccc(-c3nnn(CC(N)=O)n3)cc2)cc1 | - | - | - | - | ? | .
Cn1cccc1/C=C1\CCc2ccccc2C1=O | - | - | - | - | - | .
SMILES | FBPA Giardia inh | CHX counter | Shiga toxin inh | Pf growth 48h | Pf growth 96h | NS1 inh
O=C(N/N=C/c1ccccc1)c1ccc(OCc2ccccc2)cc1 | - | - | - | - | - | .
CC(C)(C)c1ccc(OCc2ccc(C(=O)NN)o2)cc1 | - | 70.7 | 115.5 | - | - | -
CCOC(=O)C1=C(C)N(c2ccccc2)C(=O)/C1=C\c1ccc(O)c(OC)c1 | 18µM | - | - | ? | ? | 2.5µM
O=c1c2c3c(sc2nc2n1CCCC2)CCCCC3 | - | 44 | - | - | . | -
CCCCNC(=S)N1CCN(C(c2ccccc2)c2ccccc2)CC1 | - | - | - | 10.4µM | - | .
Cc1ccc2c(c1)N(S(=O)(=O)c1ccc(CN3C(=O)c4cccnc4C3=O)s1)CCO2 | . | - | - | - | 4.15µM | -
COc1ccc(S(=O)(=O)N2CCCCCC2)cc1NC(=O)Cc1cc(OC)c(OC)c(OC)c1 | - | - | - | ? | 3.7µM | -
Nc1nc(CN2CCN(c3ccccc3)CC2)nc(Nc2ccc(Cl)cc2)n1 | - | - | - | ? | - | -
Cc1ccc(CNC(=O)c2ccc(N3CCC4(CC3)CC(c3ccccc3)=NO4)c(NC(=O)c3ccc(Br)cc3)c2)cc1 | - | - | - | ? | ? | -
COc1nc(SC)nc(Cl)c1Cc1ccc(OC(C)C)cc1 | - | - | - | - | 1µM | -
Cc1ccc(-c2nc3ncccc3o2)cc1N | - | 48.9 | 62.1 | - | ? | -
COc1ccc(/C(O)=C/C(=O)C(=O)NNC(=O)c2ccccc2)cc1 | ? | 30 | - | - | - | -
O=C1NC(=S)N(C(=O)c2ccc(F)cc2)/C1=C/c1ccccc1 | - | 14.4 | - | - | - | -
CC(C)(C)C(=O)/C=C(\N)c1ccccn1 | - | 12 | - | - | - | -
CCOC(=O)c1cc(-c2ccccc2)sc1NC(=O)C(C)OC(=O)c1ccncc1 (stereo unspecified) | - | - | - | - | - | -
COCCCN=C1NN=C(c2cc(C)n(Cc3ccco3)c2C)CS1 | - | 40 | 127 | - | - | ?
CCc1ccccc1NC(=O)N1CCc2ccccc2C1 | - | - | - | - | - | -
Cc1cccc(NC(=O)c2cc(-c3ccco3)nc3ccccc23)n1 | - | 16.4 | 94.8 | - | - | -
Cc1cccnc1NC(=O)c1ccc(Cl)c(S(=O)(=O)N2CCCCCC2)c1 | - | - | - | ? | ? | -
O=C(c1cc(C(=O)NCc2ccccc2)c(=O)n(Cc2ccccc2)c1)c1cc(Br)ccc1O | - | - | - | 1.5µM | 0.41µM | ?
S=C(N/N=C/c1cccc2ccccc12)Nc1cccc(Cl)c1 | - | - | - | ? | 2.9µM | ?
COc1cccc(N2CC(C(=O)N3CCC4(CC3)CC(=O)c3ccccc3O4)CC2=O)c1 (stereo unspecified) | . | . | . | ? | - | .
CCOC(=O)CCCNC(=O)CCNC(=O)c1ccc(OCC(C)C)cc1 | - | - | - | - | - | -
Cc1ccc(NC(=O)CCC(=O)NNC(=O)COc2ccc([N+](=O)[O-])cc2)c(C)c1 | . | - | - | - | - | -
CCN(CC)C(=O)C(=O)N/N=C/c1ccc(C(=O)O)cc1 | - | - | - | - | - | -
SMILES | FBPA Giardia inh | CHX counter | Shiga toxin inh | Pf growth 48h | Pf growth 96h | NS1 inh
Cc1cc(C)c(S(=O)(=O)N2CCCC(C(=O)NCc3ccccn3)C2)c(C)c1 (stereo unspecified) | - | - | - | - | - | -
COc1cccc(C(=O)N/N=C(\C)c2ccc(NC(=O)Cc3ccccc3)cc2)c1OC | - | 18 | - | ? | ? | -
CC(C)[C@H](NC(=O)[C@H](CC(=O)O)NC(=O)[C@H](CCCCN)NC(=O)[C@@H](N)CCCN=C(N)N)C(=O)N[C@@H](Cc1ccc(O)cc1)C(=O)O | - | - | - | - | - | -
O=C(O)c1ccc(N2C(=O)CC(N3C(=O)/C(=C/c4ccc(Cl)cc4)SC3=S)C2=O)cc1 (stereo unspecified) | - | - | - | - | - | -
CCOC(=O)CNS(=O)(=O)c1ccc(F)cc1Br | - | - | - | . | . | .
COc1cc(OC)cc(C(=O)N[C@H](C(=O)Nc2nc(-c3ccc(F)c(F)c3)cs2)C(C)C)c1 | - | - | - | 13µM | -[5.75 µM] | .
Clc1ccccc1CSc1ncn(-c2ccccc2)n1 | - | 42 | 70 | - | - | -
O=C(Nc1c(O)c2ccccc2[nH]c1=O)c1ccco1 | - | - | - | - | - | -
